According to PubChem BioAssay (EPA / NIEHS):
Several values for one entry are separate records, joined by “and”; a condition that tells them apart may be missing. Equal entries are not always repeated. Activity calls are given as the source filed them. Rule for the calls: active = hit-call score of the fitted dose curve at least 0.9, where 1 is the maximum; inactive = score below 0.9.

Read-out: Basic fibroblast growth factor (bFGF), FGF2 (gene 2247)
Experiment: BSK_MyoF_bFGF: BioMAP Diversity Plus: MyoF Assay for Basic fibroblast growth factor (bFGF) Biomarker Activity (AID 2284246)
Settings: primary human lung fibroblasts
Procedure: BSK_MyoF is a cell-based, multiplexed-readout assay that uses lung fibroblasts, a human […] primary cell, with measurements taken at 24 hours after chemical dosing in a microplate: 96-well plate.BSK_MyoF_bFGF is an assay component measured in the BSK_MyoF assay. It measures bFGF antibody related to regulation of gene expression using ELISA technology.Data from the assay component BSK_MyoF_bFGF was analyzed at the endpoint, BSK_MyoF_bFGF, in the positive analysis fitting direction relative to DMSO as the negative control and baseline of activity. Using a type of binding reporter, gain or loss-of-signal activity can be used to understand protein changes. To generalize the intended target to other relatable targets, this assay endpoint is annotated to the 'growth factor' intended target family, where the subfamily is 'basic fibroblast growth factor '.
The levels of cell surface (or secreted, indicated by the prefix "s") biomarker endpoints were measured by ELISA. Overt cytotoxicity to cells in confluent adherent cultures (all systems other than the BT system) was assessed by measuring total protein levels using sulforhodamine B (SRB) staining in parallel cultures at the time of biomarker measurements, indicated as SRB endpoints. For proliferation assays for adherent cell types, individual cell types are cultured at sub-confluence and relative cell numbers quantified by SRB staining at time points optimized for each system (48 h: 3C and CASM3C systems; 72 h: BT and HDF3CGF systems; 96 h: SAg system). SRB was performed by staining cells with 0.1% SRB after fixation with 10% TCA and reading wells at 560 nm.Viability and proliferation of PBMC (T cells) was quantified by Alamar Blue reduction for the SAg and BT systems. For PBMC viability (referred to as PBMC Cytotoxicity within the assay endpoint names), cells were plated (75,000/well in a 96-well plate) and then chemical samples added for 1 h before addition of activators, SEB and TSST-1 (20 ng/mL final concentration each). Cells were incubated for 90 h. Then, Alamar Blue (20 uL/well) (Invitrogen, Cat DAL1100) was added for 6 h, and the plates were read with a fluorescence microplate reader at 546/580 nm (excitation/emission). For PBMC proliferation, cells were plated and activated as above but incubated for only 16 h prior to addition of Alamar Blue. Plates were read after 6 h.

Question: `CC[N+](CC)(CC)Cc1ccccc1` was tested. Which outcome did it give?
Answer: The outcome was “inactive”.

Question: How did the outcome turn out when `OCC(F)(F)C(F)(F)C(F)(F)C(F)(F)C(F)(F)C(F)(F)C(F)(F)C(F)(F)C(F)(F)C(F)(F)C(F)(F)F` was run?
Answer: Its outcome is “inactive”.

Question: How did the outcome turn out when `COc1cc(OC)nc(NC(=O)NS(=O)(=O)Nc2ccccc2C(=O)N(C)C)n1` was run?
Answer: The outcome was “inactive”.

Question: Which outcome does the source give for `CN(Cc1cnc2nc(N)nc(N)c2n1)c1ccc(C(=O)N[C@@H](CCC(=O)O)C(=O)O)cc1` here?
Answer: Its outcome is “inactive”.

Question: `Cc1ccc(C(=O)c2ccccc2)cc1` was tested. Which outcome did it give?
Answer: The outcome was “inactive”.

Question: `Oc1cc2ccccc2cc1O` was tested. Which outcome did it give?
Answer: The outcome was “inactive”.

Question: `O=C1OC2(c3ccccc31)c1cc(I)c(O)c(I)c1Oc1c2cc(I)c(O)c1I` was tested. Which AC50 did it give?
Answer: The AC50 was 9.75 µM (active).

Question: Which AC50 does the source give for `CCCCCc1ccc(O)cc1` here?
Answer: Its AC50 is 28 µM (active).

Question: How did the outcome turn out when `C=CC(C)(CCC=C(C)C)OC(C)=O` (stereo not drawn) was run?
Answer: The outcome was “inactive”.

Question: Which outcome does the source give for `C=CC(=O)OCCC(F)(F)C(F)(F)C(F)(F)C(F)(F)C(F)(F)C(F)(F)C(F)(F)C(F)(F)F` here?
Answer: The outcome was “inactive”.

Question: For `CCCCCCCCCCCCCCCCCC[N+](C)(C)Cc1ccccc1`, which AC50 is on record?
Answer: The AC50 was 3.06 µM (active).

Question: How did the outcome turn out when `COC1=CC(=O)C[C@@H](C)[C@]12Oc1c(Cl)c(OC)cc(OC)c1C2=O` was run?
Answer: Its outcome is “inactive”.

Question: How did the outcome turn out when `CCOC(=O)CN[C@@H](C(=O)N1CC[C@H]1C(=O)NCc1ccc(/C(N)=N/O)cc1)C1CCCCC1` was run?
Answer: Its outcome is “inactive”.

Question: `C=COC(=O)C(C)(C)CCCCCC` was tested. Which AC50 did it give?
Answer: Its AC50 is 34.8 µM (active).

Question: With `COCN(COC)c1nc(N(COC)COC)nc(N(COC)COC)n1` as the compound, how does the outcome read?
Answer: Its outcome is “inactive”.

Question: Which outcome does the source give for `O=C(O)CCC(F)(F)C(F)(F)C(F)(F)C(F)(F)C(F)(F)C(F)(F)F` here?
Answer: The outcome was “inactive”.

Question: Which outcome does the source give for `O=C(NCc1ncc(C(F)(F)F)cc1Cl)c1c(Cl)cccc1Cl` here?
Answer: Its outcome is “inactive”.

Question: For `C[C@]12CC[C@@H]3c4ccc(O)cc4CC[C@H]3[C@@H]1C[C@@H](O)[C@@H]2O`, which outcome is on record?
Answer: Its outcome is “inactive”.

Question: Which outcome does the source give for `O=S(=O)(O)C(F)(F)C(F)(F)C(F)(F)C(F)(F)C(F)(F)C(F)(F)C(F)(F)C(F)(F)C(F)(F)C(F)(F)F` here?
Answer: Its outcome is “inactive”.

Question: Which outcome does the source give for `OCCN1CN(CCO)CN(CCO)C1` here?
Answer: The outcome was “inactive”.

Question: Which AC50 does the source give for `CC(C)(C)c1ccc(O)c(O)c1` here?
Answer: Its AC50 is 30.1 µM (active).

Question: How did the outcome turn out when `Clc1ccc(Nc2nnc(Cc3ccncc3)c3ccccc23)cc1` was run?
Answer: Its outcome is “inactive”.

Question: For `CC1=NN(c2ccccc2)C(=O)C1`, which outcome is on record?
Answer: The outcome was “inactive”.

Question: How did the AC50 turn out when `CN(C)c1ccc(C(=C2C=CC(=[N+](C)C)C=C2)c2ccccc2)cc1` was run?
Answer: Its AC50 is 0.647 µM (active).

Question: Which outcome does the source give for `CN(CCO)S(=O)(=O)C(F)(F)C(F)(F)C(F)(F)C(F)(F)C(F)(F)C(F)(F)C(F)(F)C(F)(F)F` here?
Answer: Its outcome is “inactive”.

Question: How did the outcome turn out when `Cc1ccc(N=Nc2c(O)ccc3ccccc23)c(C)c1` was run?
Answer: The outcome was “inactive”.

Question: `O=C1c2ccc(O)c(O)c2C(=O)c2c(O)ccc(O)c21` was tested. Which outcome did it give?
Answer: Its outcome is “inactive”.

Question: For `CCCCC(CC)C(=O)OCCOCCOCCOCCOC(=O)C(CC)CCCC` (stereo not drawn), which outcome is on record?
Answer: The outcome was “inactive”.

Question: With `O=C(O)C(F)(F)OC(F)(F)C(F)(F)OC(F)(F)C(F)(F)OC(F)(F)C(F)(F)C(F)(F)C(F)(F)F` as the compound, how does the AC50 read?
Answer: The AC50 was 16.8 µM (active) and 14 µM (active).

Question: With `O=C(NO)c1ccccc1` as the compound, how does the outcome read?
Answer: Its outcome is “inactive”.

Question: Which AC50 does the source give for `NC(=NCCCCCCN=C(N)/N=C(\N)Nc1ccc(Cl)cc1)/N=C(\N)Nc1ccc(Cl)cc1` here?
Answer: The AC50 was 9.23 µM (active).

Question: `O=P(O)(O)CCC(F)(F)C(F)(F)C(F)(F)C(F)(F)C(F)(F)C(F)(F)C(F)(F)C(F)(F)F` was tested. Which outcome did it give?
Answer: The outcome was “inactive”.

Question: For `COc1cccc(O)c1`, which outcome is on record?
Answer: Its outcome is “inactive”.

Question: Which outcome does the source give for `O=C(O)CCC(F)(F)C(F)(F)C(F)(F)C(F)(F)C(F)(F)F` here?
Answer: The outcome was “inactive”.

Question: How did the outcome turn out when `O=P(O)(O)CCC(F)(F)C(F)(F)C(F)(F)C(F)(F)C(F)(F)C(F)(F)F` was run?
Answer: Its outcome is “inactive”.

Question: How did the outcome turn out when `Cc1cccc2c1ccc1ccccc12` was run?
Answer: The outcome was “inactive”.

Question: With `O=C(CC(=O)C(F)(F)C(F)(F)C(F)(F)F)c1cccs1` as the compound, how does the outcome read?
Answer: The outcome was “inactive”.

Question: `C=CC(=C)CC/C=C(\C)CCC=C(C)C` was tested. Which outcome did it give?
Answer: Its outcome is “inactive”.
